This note sets out measurements from ChEMBL document CHEMBL3988442, “University of Dundee, Small-Polar-MMV Screening Library” (2021).

Holding throughout (design): scale not given: direction of the effect not stated beside the values
Experiment [1] has as its target Protein translocase subunit SecA (Escherichia coli (strain K12)) (UniProt P10408). In words: Assay to Identify E. coli SecA ATPase Inhibitors. Type of experiment: functional. Conditions: 30 µM.
Experiment [2] concerns the target T1, Ubiquitin-activating enzyme e1, putative (Leishmania donovani (strain BPK282A1)) (UniProt E9BSI1).
T1 sequence (whole entry): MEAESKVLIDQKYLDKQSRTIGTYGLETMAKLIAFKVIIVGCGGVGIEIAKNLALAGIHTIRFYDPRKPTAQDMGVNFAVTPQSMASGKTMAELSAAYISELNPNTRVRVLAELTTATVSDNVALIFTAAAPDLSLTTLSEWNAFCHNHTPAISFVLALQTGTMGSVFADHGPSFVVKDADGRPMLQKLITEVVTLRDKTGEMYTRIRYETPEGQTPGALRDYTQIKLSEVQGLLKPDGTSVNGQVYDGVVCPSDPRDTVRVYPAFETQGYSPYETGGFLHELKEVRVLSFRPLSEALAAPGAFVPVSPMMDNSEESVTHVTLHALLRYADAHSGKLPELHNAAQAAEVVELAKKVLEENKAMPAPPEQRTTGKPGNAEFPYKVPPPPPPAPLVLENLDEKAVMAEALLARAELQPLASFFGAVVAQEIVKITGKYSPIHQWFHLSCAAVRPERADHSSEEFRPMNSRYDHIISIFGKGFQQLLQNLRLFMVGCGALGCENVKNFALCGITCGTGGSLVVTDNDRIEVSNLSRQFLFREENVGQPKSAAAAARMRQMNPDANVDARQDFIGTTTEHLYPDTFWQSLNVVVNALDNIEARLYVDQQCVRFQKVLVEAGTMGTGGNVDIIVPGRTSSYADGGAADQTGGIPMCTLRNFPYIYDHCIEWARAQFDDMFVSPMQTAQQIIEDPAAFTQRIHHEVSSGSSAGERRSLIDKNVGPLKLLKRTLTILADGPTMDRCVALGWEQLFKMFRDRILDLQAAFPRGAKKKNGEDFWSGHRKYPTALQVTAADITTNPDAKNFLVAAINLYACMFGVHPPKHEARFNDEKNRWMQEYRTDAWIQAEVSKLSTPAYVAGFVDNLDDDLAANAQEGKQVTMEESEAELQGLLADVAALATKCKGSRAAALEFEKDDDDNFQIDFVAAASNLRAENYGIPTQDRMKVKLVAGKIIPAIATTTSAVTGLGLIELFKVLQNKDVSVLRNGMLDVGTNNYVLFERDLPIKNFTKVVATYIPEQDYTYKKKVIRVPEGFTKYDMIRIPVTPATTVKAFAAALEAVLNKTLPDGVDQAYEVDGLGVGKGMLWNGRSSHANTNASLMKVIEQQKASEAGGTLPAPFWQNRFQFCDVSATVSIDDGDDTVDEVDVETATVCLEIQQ
In words: Leishmania donovani Ubiquitin Activating Enzyme (LdE1). Type of experiment: functional. Conditions: 30 µM.

The target of experiment [3] is Sialic acid-binding Ig-like lectin 9 (Homo sapiens) (UniProt Q9Y336). As to the kind of experiment: Hs-Siglec9 ALPHAscreen SOP 20170721. Conditions: 10 µM.
A further experiment concerns Trypanosoma cruzi. In words: Trypanosoma cruzi phosphomannomutase and mannose-1-phosphate guanylyltransferase assay. Type of experiment: functional. Conditions: 10 µM.
For experiment [4], the target named is T2, Arginase-2, mitochondrial (Homo sapiens) (UniProt P78540).
T2 sequence (whole entry): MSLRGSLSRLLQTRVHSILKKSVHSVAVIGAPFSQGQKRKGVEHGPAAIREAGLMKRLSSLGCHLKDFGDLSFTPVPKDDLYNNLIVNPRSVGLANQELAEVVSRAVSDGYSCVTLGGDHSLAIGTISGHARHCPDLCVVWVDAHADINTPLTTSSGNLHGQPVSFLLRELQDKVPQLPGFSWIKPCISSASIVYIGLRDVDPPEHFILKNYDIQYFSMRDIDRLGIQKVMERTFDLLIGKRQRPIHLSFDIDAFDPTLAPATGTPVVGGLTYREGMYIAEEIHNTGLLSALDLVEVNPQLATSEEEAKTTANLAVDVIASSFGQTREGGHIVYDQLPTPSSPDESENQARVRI
In words: in vitro enzyme assay to detect the production of urea directly proportional to the activity of Arginase II. Further: in the data most compounds retested in dose-response had high values. Conditions: 33.3 µM. Type of experiment: functional.

Experiment [5] deals with T3, Proteasome subunit beta (Trypanosoma cruzi) (UniProt O96673).
T3 sequence (whole entry): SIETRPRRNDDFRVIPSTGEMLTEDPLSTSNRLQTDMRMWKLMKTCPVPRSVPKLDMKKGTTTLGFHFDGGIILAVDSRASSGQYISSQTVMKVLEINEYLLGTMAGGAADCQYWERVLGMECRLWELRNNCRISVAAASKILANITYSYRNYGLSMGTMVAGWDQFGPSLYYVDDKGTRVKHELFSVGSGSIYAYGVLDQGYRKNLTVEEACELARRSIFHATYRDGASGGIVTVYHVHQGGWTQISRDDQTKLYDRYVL
As to the kind of experiment: Trypanosoma cruzi proteasome chymotrypsin-like activity (TcProtChymo) assay. Further: in the data most compounds retested in dose-response had high values. Type of experiment: functional. Conditions: 9.37 µM.

The species entered for a further experiment is Homo sapiens. As to the kind of experiment: To identify inhibition of the IFN signalling (Jak-Stat) pathway via expression of an eGFP reporter gene under the control of an IFN-stimulated response element (ISRE) containing MxA promoter. Type of experiment: functional. Conditions: 30 µM. In general terms: In a reporter assay the amount or activity of a reporter protein is the signal.

Experiment [6] concerns the target T4, Tyrosyl-tRNA synthetase, putative (Trypanosoma cruzi (strain CL Brener)) (UniProt Q4DSP6).
T4 sequence (whole entry): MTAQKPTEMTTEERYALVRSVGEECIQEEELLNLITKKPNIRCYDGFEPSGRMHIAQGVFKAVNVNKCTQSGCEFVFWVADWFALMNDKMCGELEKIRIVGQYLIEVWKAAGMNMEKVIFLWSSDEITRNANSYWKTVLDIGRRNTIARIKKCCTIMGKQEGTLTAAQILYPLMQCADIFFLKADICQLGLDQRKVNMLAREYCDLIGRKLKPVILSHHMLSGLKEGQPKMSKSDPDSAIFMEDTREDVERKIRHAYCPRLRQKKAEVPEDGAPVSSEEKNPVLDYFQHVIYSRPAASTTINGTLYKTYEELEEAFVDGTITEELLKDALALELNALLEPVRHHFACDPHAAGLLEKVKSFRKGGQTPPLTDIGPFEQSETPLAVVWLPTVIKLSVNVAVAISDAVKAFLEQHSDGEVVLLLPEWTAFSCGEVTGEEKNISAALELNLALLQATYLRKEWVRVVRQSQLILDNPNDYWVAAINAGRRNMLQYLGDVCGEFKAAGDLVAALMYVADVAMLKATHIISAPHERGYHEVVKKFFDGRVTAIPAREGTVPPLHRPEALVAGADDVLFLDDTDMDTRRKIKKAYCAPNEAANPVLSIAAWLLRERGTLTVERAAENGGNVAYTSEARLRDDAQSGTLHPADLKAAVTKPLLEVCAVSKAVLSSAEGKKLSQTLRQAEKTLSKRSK
In words: Trypanosoma cruzi tyrosyl tRNA synthetase (TcYRS) _High Tyrosine SOP. Further: in the data most compounds retested in dose-response had high values. Type of experiment: functional. Conditions: 30 µM.

Experiment [7] concerns the target T4, Tyrosyl-tRNA synthetase, putative (Trypanosoma cruzi (strain CL Brener)). As to the kind of experiment: Trypanosoma cruzi tyrosyl tRNA synthetase (TcYRS) SOP. Type of experiment: functional. Conditions: 30 µM.
Experiment [8] addresses Chromo domain-containing protein 1 (Saccharomyces cerevisiae (strain ATCC 204508 / S288c) (Baker's yeast)) (UniProt P32657). In words: ScCHD-1 Enzyme Inhibition Assay. Further: in the data most compounds retested in dose-response had high values. To be noted: 30 µM. Type of experiment: functional.

Structures are written as SMILES. For part of these data: Measured potencies and affinities stand elsewhere.

Sequence of Sialic acid-binding Ig-like lectin 9 (Homo sapiens) (Q9Y336 whole entry): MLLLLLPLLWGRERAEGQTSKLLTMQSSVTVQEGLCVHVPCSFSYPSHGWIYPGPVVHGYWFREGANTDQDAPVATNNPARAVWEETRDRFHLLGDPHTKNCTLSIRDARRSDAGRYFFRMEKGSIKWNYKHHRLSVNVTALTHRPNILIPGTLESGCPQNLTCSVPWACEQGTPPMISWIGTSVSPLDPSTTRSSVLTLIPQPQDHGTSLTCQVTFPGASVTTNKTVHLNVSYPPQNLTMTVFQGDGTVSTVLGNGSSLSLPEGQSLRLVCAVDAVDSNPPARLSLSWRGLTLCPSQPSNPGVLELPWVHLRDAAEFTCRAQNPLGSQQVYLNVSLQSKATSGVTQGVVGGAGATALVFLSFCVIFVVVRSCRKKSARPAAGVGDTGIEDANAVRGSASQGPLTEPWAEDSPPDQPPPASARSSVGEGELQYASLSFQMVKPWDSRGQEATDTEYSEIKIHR
Sequence of Chromo domain-containing protein 1 (Saccharomyces cerevisiae (strain ATCC 204508 / S288c) (Baker's yeast)) (P32657 whole entry, the tested form may be a part): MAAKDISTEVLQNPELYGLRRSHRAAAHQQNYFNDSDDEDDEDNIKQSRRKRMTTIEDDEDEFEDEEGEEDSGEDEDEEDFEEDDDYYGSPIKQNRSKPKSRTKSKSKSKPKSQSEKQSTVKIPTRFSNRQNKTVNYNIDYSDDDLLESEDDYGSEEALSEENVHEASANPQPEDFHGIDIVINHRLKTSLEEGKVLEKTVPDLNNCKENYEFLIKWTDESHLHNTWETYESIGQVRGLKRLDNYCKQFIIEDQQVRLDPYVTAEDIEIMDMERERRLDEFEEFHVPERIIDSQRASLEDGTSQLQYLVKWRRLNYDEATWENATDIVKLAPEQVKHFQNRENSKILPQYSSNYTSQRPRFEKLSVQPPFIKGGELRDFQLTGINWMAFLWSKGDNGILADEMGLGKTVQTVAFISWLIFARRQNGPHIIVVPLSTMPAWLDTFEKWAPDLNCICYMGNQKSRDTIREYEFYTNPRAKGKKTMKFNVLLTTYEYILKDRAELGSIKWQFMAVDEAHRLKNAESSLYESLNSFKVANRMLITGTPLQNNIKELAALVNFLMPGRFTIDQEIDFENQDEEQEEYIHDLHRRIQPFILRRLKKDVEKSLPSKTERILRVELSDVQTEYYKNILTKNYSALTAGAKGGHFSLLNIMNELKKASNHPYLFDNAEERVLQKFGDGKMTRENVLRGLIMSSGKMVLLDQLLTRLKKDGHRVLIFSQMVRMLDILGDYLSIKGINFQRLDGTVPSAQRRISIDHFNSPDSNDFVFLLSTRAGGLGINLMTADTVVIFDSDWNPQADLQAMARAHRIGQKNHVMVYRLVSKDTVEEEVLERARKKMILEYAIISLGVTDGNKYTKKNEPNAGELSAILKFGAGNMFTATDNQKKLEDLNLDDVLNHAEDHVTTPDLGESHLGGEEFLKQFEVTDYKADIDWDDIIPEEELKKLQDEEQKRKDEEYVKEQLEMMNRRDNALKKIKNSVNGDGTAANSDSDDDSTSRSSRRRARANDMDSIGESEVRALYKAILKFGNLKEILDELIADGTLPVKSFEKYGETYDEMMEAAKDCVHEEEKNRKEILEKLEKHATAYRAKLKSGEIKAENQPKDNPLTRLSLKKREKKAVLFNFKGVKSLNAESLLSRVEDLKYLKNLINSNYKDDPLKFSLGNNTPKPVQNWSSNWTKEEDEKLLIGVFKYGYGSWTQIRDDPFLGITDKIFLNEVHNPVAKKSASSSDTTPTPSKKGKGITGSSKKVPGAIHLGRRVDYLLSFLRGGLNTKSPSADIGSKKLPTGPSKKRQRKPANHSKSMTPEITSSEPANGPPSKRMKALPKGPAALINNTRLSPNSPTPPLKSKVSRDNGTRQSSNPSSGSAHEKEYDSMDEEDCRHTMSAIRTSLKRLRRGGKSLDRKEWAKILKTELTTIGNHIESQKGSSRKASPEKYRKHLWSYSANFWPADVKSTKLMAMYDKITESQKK
Sequence of Protein translocase subunit SecA (Escherichia coli (strain K12)) (P10408 whole entry): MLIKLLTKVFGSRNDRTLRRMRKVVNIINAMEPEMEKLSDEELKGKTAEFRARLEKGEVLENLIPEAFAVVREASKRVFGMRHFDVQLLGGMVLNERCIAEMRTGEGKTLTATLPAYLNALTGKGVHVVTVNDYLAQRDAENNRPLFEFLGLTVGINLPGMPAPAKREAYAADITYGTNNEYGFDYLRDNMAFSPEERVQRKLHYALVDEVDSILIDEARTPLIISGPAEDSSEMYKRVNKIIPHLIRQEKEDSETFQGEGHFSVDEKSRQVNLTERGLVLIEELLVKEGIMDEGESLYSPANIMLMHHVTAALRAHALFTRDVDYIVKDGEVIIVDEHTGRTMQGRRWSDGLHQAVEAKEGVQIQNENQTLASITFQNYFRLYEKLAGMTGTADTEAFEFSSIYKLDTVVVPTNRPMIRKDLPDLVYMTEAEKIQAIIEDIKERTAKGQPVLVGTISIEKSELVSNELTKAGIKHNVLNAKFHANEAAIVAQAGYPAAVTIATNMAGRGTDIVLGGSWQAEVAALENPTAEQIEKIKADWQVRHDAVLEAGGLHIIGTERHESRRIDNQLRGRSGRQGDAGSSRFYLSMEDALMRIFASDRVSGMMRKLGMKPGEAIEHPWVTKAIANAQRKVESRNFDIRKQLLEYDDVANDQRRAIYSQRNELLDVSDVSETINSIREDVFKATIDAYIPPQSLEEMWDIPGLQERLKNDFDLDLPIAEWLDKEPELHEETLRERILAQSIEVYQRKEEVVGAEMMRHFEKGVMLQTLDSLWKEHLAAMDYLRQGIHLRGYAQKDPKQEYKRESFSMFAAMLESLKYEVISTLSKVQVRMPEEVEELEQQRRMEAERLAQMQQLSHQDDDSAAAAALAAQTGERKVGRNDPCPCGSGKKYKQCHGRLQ

Consider `Cc1cncc(C2CCCN(C(=O)c3cccn3C)C2)n1` (stereo not given), for which the Percent Effect in [1] was -1.26%; in experiment [2] it was 17.3%; in experiment [3], -0.809%; in the experiment on Trypanosoma cruzi, 1.97%; in experiment [4], 1.33%; in [5], 13.3%. Besides, the Percent Effect in the experiment listed under Homo sapiens was -5.79%; in experiment [6], 7.41%; in experiment [7], 12.5%; in experiment [8] it was -25%.
Turning to `c1cnnc(N2CCCC2CNCc2ccsc2)c1` (stereo not given), the Percent Effect in [1] is -2.09%; in experiment [2], -5.13%; in experiment [3], -6.52%; in the experiment with Trypanosoma cruzi, 10.1%; in experiment [4] it was 4.1%; in [5], -8.45%. The Percent Effect in the experiment listed under Homo sapiens was 15.3%; in [6] it was -0.478%; in experiment [7] it was 6.02%; in experiment [8], -2.21%.
Turning to `COc1ccc(CN2C[C@@H]3COC[C@]3(CN(C)C)C2)cc1`, the Percent Effect was -12.1% in experiment [1]; -1.3% in experiment [2]; -2.55% in [3]; 1.07% in the experiment on Trypanosoma cruzi; -1.22% in experiment [4]; 8.56% in experiment [5]. Further, the Percent Effect in the experiment filed under Homo sapiens was -15%; in [6], 4.74%; in [7], 7.69%; in experiment [8], -0.368%.
`Cc1occc1CNC(=O)N(CCCO)C1CCc2ccccc21` (stereo not given): the Percent Effect in [1] is -4.54%; in [2] it was 10.7%; in [3] it was 5.35%; in the experiment on Trypanosoma cruzi, 3.41%; in [4], -1.77%; in experiment [5], 4.33%. The Percent Effect in the experiment filed under Homo sapiens was 16.1%; in experiment [6], 2.63%; in [7], 7.69%; in experiment [8], -8.92%.
Take `COc1ccc(CN2CCC3(CC2)CCN(CC2CC2)C3=O)cc1`: the Percent Effect in experiment [1] is -3.5%; in experiment [2], 19.5%; in experiment [3] it was 0.146%; in the experiment with Trypanosoma cruzi it was -3.56%; in experiment [4], 4.57%; in [5], 3.18%. Moreover, the Percent Effect in the experiment filed under Homo sapiens was 4.44%; in [6], 4.83%; in experiment [7] it was 2.5%; in [8], -2.76%.
`Cc1cnn(CC2CCCCN2CCn2cncn2)c1` (stereo not given): the Percent Effect in experiment [1] is -1.55%; in experiment [2], 16%; in experiment [3], -7.29%; in the experiment with Trypanosoma cruzi, -3.61%; in experiment [4] it was 4.88%; in [5] it was 14.2%. In addition, the Percent Effect was 5.08% in the experiment filed under Homo sapiens, 5.79% in [6], 7.69% in [7] and -6.72% in experiment [8].
On to `NC(=O)C1(CCCc2cccnc2)CCCN(c2ncccn2)C1` (stereo not given), for which the Percent Effect in experiment [1] was -2.51%; in experiment [2], 4%; in experiment [3], 3.57%; with Trypanosoma cruzi it was -3.16%; in [4], 0.885%; in experiment [5], 3.61%. For the same compound, the Percent Effect is 8.71% in the experiment listed under Homo sapiens, 4.23% in experiment [6], 5% in experiment [7] and -13% in [8].
In the case of `CS(=O)(=O)N1CCC(c2nnc3ccc(C(=O)N4CCCC4)cn23)C1` (stereo not given), the Percent Effect in experiment [1] was -4.16%; in [2], -42.9%; in experiment [3], -5.27%; in the experiment on Trypanosoma cruzi, -3.8%; in [4], -2.02%; in experiment [5], 16.9%. For the same compound, the Percent Effect was 6.07% in the experiment listed under Homo sapiens, 0.526% in experiment [6], 5.13% in experiment [7] and -3.44% in experiment [8].
As to `Cc1n[nH]c(=O)c2c(NC(=O)CN3CCOC(C)C3)oc(C)c12` (stereo not given), the Percent Effect is 1.61% in experiment [1]; 17.9% in experiment [2]; -15.7% in experiment [3]; 1.78% in the experiment on Trypanosoma cruzi; 4.92% in [4]; 16.6% in experiment [5]. For the same compound, the Percent Effect in the experiment filed under Homo sapiens is 25.5%; in experiment [6] it was 3.35%; in [7], 18.1%; in [8], -6.38%.
As for `O=C(NCC1CCSCC1)N(CCCO)C1CCc2ccccc21` (stereo not given), the Percent Effect is -1.28% in experiment [1]; 8% in experiment [2]; -4.32% in experiment [3]; -4.02% in the experiment on Trypanosoma cruzi; -3.1% in experiment [4]; 9.92% in [5]. For the same compound, the Percent Effect was 11% in the experiment filed under Homo sapiens, -0.526% in experiment [6], 0% in [7] and -14.3% in experiment [8].
With `Cn1cc(NC(=O)N2CCC(CN3CCCC3)CC2)ccc1=O`, the Percent Effect in experiment [1] is -0.732%; in [2], 7.69%; in [3], 7.22%; with Trypanosoma cruzi it was -1.78%; in [4] it was 11.1%; in [5], 1.79%. Further, the Percent Effect amounted to 14.5% in the experiment filed under Homo sapiens, 3.35% in experiment [6], 6.02% in experiment [7] and 0.924% in [8].
`COc1ccc(F)cc1C(C)NC(=O)Cn1ccc(=O)n(C)c1=O` (stereo not given): the Percent Effect worked out at 2.28% in [1]; 13% in experiment [2]; 2.06% in experiment [3]; 2.05% in the experiment with Trypanosoma cruzi; 5.94% in [4]; 9.82% in experiment [5]. The Percent Effect in the experiment filed under Homo sapiens is -0.632%; in experiment [6], 9.8%; in experiment [7], 21.2%; in [8], -4.5%.
